Screening data (PubChem)
SMN2 splice up – increases expression of the SMN2 splice variant. Potency, µM (top dose mostly 46.1 µM), inactives show at the top dose activity change, positive = activation, usual class: activators. HEK293 SMN2-luciferase splicing reporter, luminescence, 30-36 h. hit rate 2.8% among 210,000. AID 1458; also: % of control where 0% means no effect; nearly all actives have a fitted effect of over 55% in size
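HEK293 cells carry an SMN2 […]–luciferase reporter in which exon 7 inclusion puts luciferase in frame. Cells were plated 10-12 h before compound addition, then incubated 30-36 h at 37C. ONE-Glo luminescence was read; sodium butyrate at 4.5 mM final served as control.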
FLuc modulator – firefly luciferase modulation, counter-screen for miR-21 project; AID 588342; Potency, µM (doses to about 57.5 µM), for inactives: at the top dose activity change, negative = inhibition, usual class: inhibitors; purified FLuc, Km substrates, luminescence inhibition; P08659; hit rate 6.9% among 360,000;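 also: plate controls were vehicle for no effect and reference inhibitor for full effect; nearly all actives have a fitted effect of over 55% in size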
Target sequence (P08659 whole entry, looked up): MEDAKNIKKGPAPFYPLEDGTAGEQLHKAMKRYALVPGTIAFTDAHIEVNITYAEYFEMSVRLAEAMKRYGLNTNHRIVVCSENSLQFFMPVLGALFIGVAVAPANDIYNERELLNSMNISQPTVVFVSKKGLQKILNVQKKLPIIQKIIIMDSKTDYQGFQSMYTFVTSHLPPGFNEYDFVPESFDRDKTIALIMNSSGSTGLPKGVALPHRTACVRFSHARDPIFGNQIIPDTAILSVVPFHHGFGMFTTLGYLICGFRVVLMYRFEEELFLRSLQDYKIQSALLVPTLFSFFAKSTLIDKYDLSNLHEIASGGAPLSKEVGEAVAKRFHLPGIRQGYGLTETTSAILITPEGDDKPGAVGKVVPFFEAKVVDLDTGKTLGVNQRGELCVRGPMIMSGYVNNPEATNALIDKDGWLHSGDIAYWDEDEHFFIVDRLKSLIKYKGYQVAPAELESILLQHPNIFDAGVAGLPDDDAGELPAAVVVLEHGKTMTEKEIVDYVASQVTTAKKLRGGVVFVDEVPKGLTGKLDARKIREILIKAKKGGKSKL
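Purified P. pyralis luciferase (10nM final) with 10uM D-luciferin and 10uM ATP (Km levels) in 50mM Tris acetate pH 7.5, 10mM Mg acetate, 0.01% Tween-20, 0.05% BSA; qHTS 6-point titration, ~60 µM downward; luminescence read.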
NPC1 promoter act – activators of NPC1 promoter; Huh7 NPC1 promoter luciferase reporter, 24 h; hit rate 2.4% among 320,000; AID 485313; Potency, µM (top dose mostly 9.22 µM), for inactives: at the highest dose activation, hits mostly activators; also: % of control where 0% means no effect; nearly all actives have a fitted effect of over 60% in size
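Huh7 reporter cells (NPC1 promoter driving luciferase) are dosed with compound for 24 h at 37 °C, 5% CO2; luciferase detection reagent is then added and luminescence measured after 10 min at ambient temperature.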
ELG1 DNA repair – blocks ELG1-dependent DNA repair in HEK293T cells; Potency, µM (top dose mostly 46.1 µM), inactives show top-dose activity change, negative = inhibition, usual class: inhibitors; AID 504467; hit rate 2.3% among 330,000; HEK293T ELG1-luciferase reporter, luminescence, 16 h; DNA damage induced by 5-fluorouridine; also: % is scaled to controls: 0 for no effect and ±100 for the full control effect; nearly all actives have a fitted effect of over 55% in size
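HEK293T cells expressing luciferase-tagged ELG1 (2,000/well) received 5-Fluorouridine plus compound or DMSO for 16 hr at 37 °C. Luciferase was read by ONE-Glo luminescence after 30 min at room temperature.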
ELG1 genotoxic – genotoxicity induction in ELG1-luciferase HEK293T cells; Potency, µM (doses to about 46 µM), for the others: top-dose activity change, positive = activation, most hits filed as activators; hit rate 1.3% among 330,000; AID 504466; HEK293T ELG1-luciferase reporter, luminescence, 16 h; also: % of control where 0% means no effect; nearly all actives have a fitted effect of over 60% in size
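ELG1-luciferase HEK293T cells, 2,000/well; compound pinned in; 16 hr, 37 °C, 5% CO2; ONE-Glo, 30 min RT; luminescence on CCD imager.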
Rab9 prom act – Rab9 promoter activation | Huh7 Rab9 promoter-luciferase reporter, luminescence, 24 h | Potency, µM (top dose mostly 9.22 µM), without a hit: at the highest dose activation, negative = inhibition, actives largely listed as activators | hit rate 2.8% among 320,000 | AID 485297; also: % of control where 0% means no effect; nearly all actives have a fitted effect of over 60% in size
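Cells were plated at 1500 per well in reduced-serum medium with 10% FBS and left 2 h. Compound in DMSO was then added for 24 h at 37 °C. Reporter signal was read by luminescence after 10 min with luciferase detection reagent.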
Active calls of the source: *; [ ] = remark or other dose. Rows were chosen to be rich in hits. Some 9.4% of all compounds tested hit in one or more screens of this group. Calls follow the shape of the dose curve; as a rule, active = well fitted curve in the direction sought with a large enough effect; inconclusive = small, poorly fitted or top-dose-only effect, or another doubt; inactive = no such curve, though single readings can be large; an effect the other way counts as inactive or inconclusive. Potency is read from the fitted curve at half-maximal effect.

How did CN(C)c1ccc(NC(=O)CSc2nc(N)c(C(=O)Nc3ccc(N(C)C)cc3)s2)cc1 do in these assays?
SMN2 splice up: -44%; FLuc modulator: 4.8µM*; NPC1 promoter act: inconclusive; ELG1 DNA repair: -51%; ELG1 genotoxic: -4%; Rab9 prom act: 24%

Results for Cc1cc(=O)n(CCc2ccccc2)c(O)c1C#N ?
SMN2 splice up: 1%; FLuc modulator: 13µM*; NPC1 promoter act: 20%; ELG1 DNA repair: inconclusive; ELG1 genotoxic: 3%; Rab9 prom act: inconclusive

How did O=C(O)[C@@H]1[C@H](C(=O)O)[C@H]2C(=O)C=C[C@H]1N2Cc1ccccc1 do in these assays?
SMN2 splice up: -12%[9.22 µM]

How did CCOC(=O)N1CCC(NS(=O)(=O)c2ccc(NC(C)=O)c(Cl)c2)CC1 do in these assays?
FLuc modulator: -1%; NPC1 promoter act: -7%; ELG1 DNA repair: 7.3µM*; ELG1 genotoxic: -11%; Rab9 prom act: -20%

What do the screens show for `CCCc1cc(=O)n2[nH]c(NCc3ccccc3OC)nc2n1`?
SMN2 splice up: 3%; FLuc modulator: inconclusive

What do the screens show for `O=S(=O)(c1cccc(F)c1)N1CCN(c2nc(-c3cccnc3)nc3ccccc23)CC1`?
ELG1 DNA repair: 10µM*; ELG1 genotoxic: -8%

How did c1ccc2c(CCNc3ncnc4nc[nH]c34)cccc2c1 do in these assays?
SMN2 splice up: -62%; FLuc modulator: inconclusive; NPC1 promoter act: -1%; ELG1 DNA repair: 23µM*; ELG1 genotoxic: -12%; Rab9 prom act: -3%

What do the screens show for `NC(=O)c1ccsc1NC(=O)COC(=O)c1ccc(Cl)cc1`?
NPC1 promoter act: -6%; ELG1 DNA repair: -28%; ELG1 genotoxic: -1%; Rab9 prom act: -5%

What do the screens show for `CC(=O)c1cccc(NC(=O)c2sc(-n3nc(C)c(Cc4ccc5c(c4)OCO5)c3C)nc2C)c1`?
FLuc modulator: 5%

What do the screens show for `CCCOc1ccc(C2C(=O)N(C3CCCCC3)CC(=O)N2CCc2ccccc2)cc1OC` (stereo not drawn)?
FLuc modulator: -1%

What do the screens show for `COc1ccc2nc(NC(=O)Cc3cccs3)sc2c1`?
SMN2 splice up: 10%; FLuc modulator: 12µM*; NPC1 promoter act: 2.8µM*; ELG1 DNA repair: inconclusive; ELG1 genotoxic: 6.5µM*; Rab9 prom act: 2.8µM*

What do the screens show for `NNc1nc(-c2ccccc2Cl)nc2sc3c(c12)CCCC3`?
FLuc modulator: 0.95µM*; NPC1 promoter act: inconclusive; ELG1 DNA repair: inconclusive; ELG1 genotoxic: inconclusive; Rab9 prom act: inconclusive

What do the screens show for `CCNC(=O)c1ccc2c(c1)sc1nc(-c3cccc(OC)c3)cn12`?
FLuc modulator: -8%

What do the screens show for `COc1ccc(C2C(C(C)=O)=C(O)C(=O)N2c2nccs2)cc1OC` (stereo not drawn)?
SMN2 splice up: 4%; FLuc modulator: 3%; NPC1 promoter act: 1%; ELG1 DNA repair: 4%; ELG1 genotoxic: 1%; Rab9 prom act: 2%

What do the screens show for `Cc1ccc2nc(-c3ccc(Cl)c(NC(=O)COc4ccc([N+](=O)[O-])cc4)c3)oc2c1`?
SMN2 splice up: 16%; FLuc modulator: -9%

What do the screens show for `COc1cccc(C(=O)NCC(c2ccc(N(C)C)cc2)N2CCc3ccccc32)c1` (stereo not drawn)?
FLuc modulator: -3%

What do the screens show for `Cc1cc(C)n2nc(-c3ccc(Cl)cc3)cc2n1`?
FLuc modulator: 3.8µM*; NPC1 promoter act: 4µM*; ELG1 DNA repair: inconclusive; ELG1 genotoxic: 15µM*; Rab9 prom act: 3.5µM*

How did CC(C)(C)c1ccc(OCC(=O)O)c(Cl)c1 do in these assays?
SMN2 splice up: -7%[9.22 µM]
